Data as given in PubChem BioAssay AID1159580 (chemical genetic matrix, 2015).
Where “and” joins values, the source holds several entries; their conditions need not be identical. Equal entries are not always repeated. About 2,000 (36%) of roughly 5,500 compounds were called active. Roughly 18% stayed inconclusive and do not appear here. Cut-off read from the data, not from the text of the source: active = normalized growth mostly below about 0.91 (no sharp cut-off); inconclusive = no clear call, values can overlap the other calls; inactive = mostly above about 0.92. Some of the results follow.

Assay: chemical genetic growth profiling, strain panel (AID 1159580);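 note: tested at 20 µM; growth read once vehicle control cultures reached saturation at 30 °C; 1 = growth at the plate median or of vehicle wells; lower values mean less growth of the strain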
Conditions: S. cerevisiae deletion strains, growth OD

Measured: normalized growth

C=C[C@H]1CN2CC[C@H]1C[C@@H]2[C@@H](OC(=O)OCC)c1ccnc2ccc(OC)cc12
inactive: locus YAL013W, strain DEP1, hits give low values 1 | locus YAL021C, strain ccr4, hits give low values 0.93 | locus YAL026C, strain drs2, hits give low values 1.01 | locus YAL030W, strain snc1, hits give low values 0.989 | locus YBL061C, strain skt5, hits give low values 0.995 | locus YBR009C, strain hhf1, hits give low values 0.978 | locus YBR021W, strain FUR4, hits give low values 0.992 | locus YBR023C, strain chs3, hits give low values 0.997 | locus YBR171W, strain sec66, hits give low values 0.995 | locus YBR229C, strain ROT2, hits give low values 1 | locus YBR231C, strain swc5, hits give low values 1 | locus YBR279W, strain paf1, hits give low values 0.997 | locus YCL011C, strain gbp2, hits give low values 0.969 | locus YCL016C, strain dcc1, hits give low values 0.955 | locus YCL029C, strain bik1, hits give low values 1.02 | locus YCL061C, strain MRC1, hits give low values 0.979 | locus YCL069W, strain vba3, hits give low values 0.998 | locus YCR088W, strain abp1, hits give low values 0.999 | locus YDL005C, strain med2, hits give low values 0.978 | locus YDL035C, strain GPR1, hits give low values 0.981 | locus YDL040C, strain nat1, hits give low values 0.994 | locus YDL074C, strain BRE1, hits give low values 1.03 | locus YDL101C, strain DUN1, hits give low values 1.02 | locus YDL134C, strain PPH21, hits give low values 0.991 | locus YDL185W, strain tfp1, hits give low values 1.02 | locus YDL192W, strain arf1, hits give low values 1.01 | locus YDR001C, strain nth1, hits give low values 0.985 | locus YDR069C, strain doa4, hits give low values 0.979 | locus YDR101C, strain arx1, hits give low values 1 | locus YDR137W, strain rgp1, hits give low values 1.01 | locus YDR150W, strain NUM1, hits give low values 1.01 | locus YDR159W, strain sac3, hits give low values 1.03 | locus YDR162C, strain NBP2, hits give low values 1.02 | locus YDR195W, strain ref2 0.956 | locus YDR297W, strain sur2, hits give low values 1.01 | locus YDR318W, strain mcm21, hits give low values 1.01 | locus YDR334W, strain swr1, hits give low values 0.995 | locus YDR335W, strain msn5, hits give low values 0.983 | locus YDR388W, hits give low values 1.02 | locus YDR392W, strain spt3, hits give low values 0.879 | locus YDR502C, strain sam2, hits give low values 1.01 | locus YEL003W, strain gim4, hits give low values 0.999 | locus YEL037C, strain rad23, hits give low values 0.983 | locus YEL061C, strain CIN8 (second series), hits give low values 0.994 | locus YEL061C, strain CIN8, hits give low values 1.01 | locus YER015W, strain faa2, hits give low values 0.989 | locus YER016W, strain bim1, hits give low values 0.995 | locus YER110C, hits give low values 1.03 | locus YER111C, strain swi4, hits give low values 0.991 | locus YER155C, strain BEM2 (second series), hits give low values 1.01 | locus YER155C, strain BEM2, hits give low values 1 | locus YER167W, strain BCK2, hits give low values 0.997 | locus YFR010W, strain ubp6, hits give low values 1 | locus YGL078C, strain dbp3, hits give low values 1.01 | locus YGL086W, strain mad1, hits give low values 1.01 | locus YGL167C, strain pmr1, hits give low values 0.962 | locus YGL173C, strain kem1, hits give low values 1.01 | locus YGL227W, strain vid30, hits give low values 0.994 | locus YGL240W, strain doc1, hits give low values 1.01 | locus YGL248W, strain PDE1, hits give low values 1.03 | locus YGL253W, strain hxk2, hits give low values 1.04 | locus YGR135W, strain pre9, hits give low values 1.02 | locus YGR229C, strain SMI1, hits give low values 1.01 | locus YGR252W, strain gcn5, hits give low values 0.984 | locus YHR013C, strain ard1, hits give low values 0.951 | locus YHR027C, strain rpn1, hits give low values 0.983 | locus YHR030C, strain SLT2, hits give low values 1.01 and 1.08 | locus YHR079C, strain IRE1 (second series), hits give low values 1.03 | locus YHR079C, strain IRE1, hits give low values 1.03 | locus YHR094C, strain hxt1, hits give low values 1.02 | locus YHR129C, strain ARP1, hits give low values 1.01 | locus YHR142W, strain chs7, hits give low values 0.973 | locus YHR200W, strain rpn10, hits give low values 1.02 | locus YIL066C, strain RNR3, hits give low values 1.01 | locus YIL073C, strain SPO22, hits give low values 1.04 | locus YIL125W, strain kgd1, hits give low values 1.02 | locus YIR030C, strain dcg1, hits give low values 1.02 | locus YJL092W, strain hpr5, hits give low values 0.992 | locus YJL095W, strain BCK1 (second series), hits give low values 0.986 | locus YJL095W, strain BCK1, hits give low values 1.04 and 1.02 | locus YJL115W, strain asf1, hits give low values 0.966 | locus YJL129C, strain trk1, hits give low values 1.02 | locus YJL134W, strain LCB3, hits give low values 1.01 | locus YJL154C, strain vps35, hits give low values 0.986 | locus YJL164C, strain tpk1, hits give low values 0.966 | locus YJL166W, strain qcr8, hits give low values 1 | locus YJL168C, strain set2, hits give low values 1.03 | locus YJL187C, strain SWE1 (second series), hits give low values 1.03 | locus YJR043C, strain POL32, hits give low values 0.996 | locus YJR066W, strain TOR1, hits give low values 1 | locus YKL009W, strain mrt4, hits give low values 1.04 | locus YKL068W, hits give low values 1.02 | locus YKL085W, strain MDH1 (second series), hits give low values 1.01 | locus YKL085W, strain MDH1, hits give low values 1.01 | locus YKL160W, strain elf1, hits give low values 0.96 | locus YKL190W, strain CNB1, hits give low values 1.01 | locus YKR001C, strain vps1, hits give low values 1.01 | locus YKR026C, strain gcn3, hits give low values 0.998 | locus YKR091W, strain srl3, hits give low values 0.991 | locus YLL001W, strain dnm1, hits give low values 0.942 | locus YLL026W, hits give low values 0.985 | locus YLL041C, strain sdh2, hits give low values 0.976 | locus YLR027C, strain aat2, hits give low values 1.01 | locus YLR039C, strain RIC1, hits give low values 1.01 | locus YLR058C, strain SHM2, hits give low values 1.01 | locus YLR102C, strain apc9, hits give low values 1.02 | locus YLR113W, strain HOG1, hits give low values 1.01 | locus YLR221C, strain rsa3, hits give low values 1.04 | locus YLR258W, strain gsy2, hits give low values 0.973 | locus YLR262C, strain YPT6 (second series), hits give low values 1 | locus YLR262C, strain YPT6, hits give low values 1.05 | locus YLR268W, strain sec22, hits give low values 1.02 | locus YLR320W, strain mms22, hits give low values 1.07 | locus YLR330W, strain CHS5, hits give low values 1.01 | locus YLR342W, strain FKS1 (second series), hits give low values 0.998 | locus YLR342W, strain FKS1, hits give low values 0.995 | locus YLR357W, strain rsc2, hits give low values 0.962 | locus YLR370C, strain arc18, hits give low values 0.99 | locus YLR371W, strain rom2, hits give low values 1.02 | locus YLR384C, strain iki3, hits give low values 0.997 | locus YLR418C, strain cdc73, hits give low values 1.02 | locus YML016C, strain PPZ1, hits give low values 1.01 | locus YML032C, strain rad52, hits give low values 1.02 | locus YML120C, strain ndi1, hits give low values 0.973 | locus YML124C, strain tub3, hits give low values 1.02 | locus YMR058W, strain fet3, hits give low values 0.989 | locus YMR078C, strain ctf18, hits give low values 1.02 | locus YMR125W, strain sto1, hits give low values 0.963 | locus YMR129W, hits give low values 0.997 | locus YMR205C, strain PFK2, hits give low values 0.951 | locus YMR223W, strain ubp8, hits give low values 1.01 | locus YMR231W, strain pep5, hits give low values 1 | locus YMR263W, strain SAP30, hits give low values 1.03 | locus YMR307W, strain GAS1, hits give low values 0.905 | locus YNL067W, strain RPL9B, hits give low values 1.05 | locus YNL071W, strain lat1, hits give low values 0.997 | locus YNL183C, strain NPR1, hits give low values 0.986 | locus YNL209W, strain ssb2, hits give low values 0.983 | locus YNL233W, strain BNI4, hits give low values 1.03 | locus YNL248C, strain rpa49, hits give low values 1.02 | locus YNL250W, strain rad50, hits give low values 1.01 | locus YNL271C, strain bni1, hits give low values 1.04 | locus YNL298W, strain CLA4, hits give low values 1.03 | locus YNL307C, strain MCK1, hits give low values 1.02 | locus YNL322C, strain KRE1 (second series), hits give low values 0.988 | locus YNR049C, strain mso1, hits give low values 0.989 | locus YNR052C, strain pop2, hits give low values 1.02 | locus YOL006C, strain TOP1, hits give low values 1.14 | locus YOL012C, strain htz1 1.23 | locus YOL147C, strain pex11, hits give low values 1.02 | locus YOR001W, strain rrp6, hits give low values 1.01 | locus YOR061W, strain CKA2, hits give low values 1.02 | locus YOR069W, strain VPS5, hits give low values 1.01 | locus YOR070C, strain gyp1, hits give low values 1.03 | locus YOR080W, strain dia2, hits give low values 0.988 | locus YOR083W, strain WHI5, hits give low values 0.963 | locus YOR106W, strain vam3, hits give low values 0.934 | locus YOR136W, strain idh2, hits give low values 1.02 | locus YOR144C, strain elg1, hits give low values 1.02 | locus YOR184W, strain ser1, hits give low values 1.02 | locus YOR231W, strain MKK1, hits give low values 1.03 | locus YOR265W, strain rbl2, hits give low values 0.996 | locus YOR270C, strain vph1, hits give low values 1.07 | locus YOR290C, strain snf2, hits give low values 0.94 | locus YOR316C, strain cot1, hits give low values 1.02 | locus YPL051W, strain arl3, hits give low values 0.983 | locus YPL078C, strain atp4, hits give low values 0.946 | locus YPL106C, strain sse1, hits give low values 0.934 | locus YPL240C, strain hsp82, hits give low values 0.998 | locus YPL256C, strain CLN2, hits give low values 1.09 | locus YPR119W, strain clb2, hits give low values 1.01 | locus YPR141C, strain kar3, hits give low values 1.01 | locus YPR163C, strain tif3, hits give low values 1.03 | locus YPR167C, strain met16, hits give low values 1.02 | strain wtn01, hits give low values 1.04
